PubChem BioAssay (Tox21)
Records with an inconclusive call do not appear. Calls of active or inactive are those of the source. Unless noted, calls follow the shape of the dose curve; as a rule, active = well fitted curve in the direction sought with a large enough effect in the repeat runs; inconclusive = weak or mixed curves; inactive = no such curve, though single readings can be large; an effect the other way counts as inactive or inconclusive.

Columns and labels:
[1] = qHTS assay to identify small molecule antagonists of the estrogen receptor alpha (ER-alpha) signaling pathway using the BG1 cell line in the presence of 0.1 nM 17-beta-estradiol - cell viability counter screen (AID 1259241); also: nearly all actives have a fitted effect of over 40% in size
In short: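 VM7Luc4E2, 4,000 cells/well, phenol red-free medium + 10% charcoal-stripped FBS; 24 hr plating; cpd + 0.1 nM E2 final, 22 hr 37C/5% CO2; CellTiter-Fluor 30 min, fluorescence.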

[2] = qHTS assay to identify small molecule antagonists of the androgen receptor (AR) signaling pathway using the MDA cell line in the presence of 0.5 nM R1881 - cell viability counter screen (AID 1259242); also: nearly all actives have a fitted effect of over 45% in size
In short: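 Viability of MDA-kb2 cells was multiplexed with the luciferase AR readout; after 16 hr with compounds and R1881 at 0.5 nM final, CellTiter-Fluor fluorescence was recorded.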

[3] = qHTS assay to identify small molecule HDAC inhibitors (AID 1259364); also: potency is read from the fitted curve at half-maximal effect;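 also: wild-type HCT-116 cells with endogenous class I/II HDAC activity; nearly all actives have a fitted effect of over 45% in size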
In short: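 Read-out: luminescence of HDAC-Glo I/II reagent, 30 min RT, reflecting class I/II deacetylase activity in whole HCT-116 cells pre-exposed 2 h to DMSO-dissolved compounds.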

[4] = qHTS assay to identify small molecule agonists of the sonic hedgehog signaling (Shh) pathway - cell viability counter screen (AID 1259366); also: nearly all actives have a fitted effect of over 50% in size
In short: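 Cytotoxicity counter screen run in the same wells as the Shh reporter assay. NIH/3T3 cells carrying a Gli1 response element–driven luciferase were treated with DMSO-dissolved compounds for 24hr, and live-cell protease activity was measured with CellTiter-Fluor.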

[5] = qHTS assay to identify small molecule antagonists of the sonic hedgehog signaling (Shh) pathway - cell viability counter screen (AID 1259367); also: nearly all actives have a fitted effect of over 55% in size; also: potency is read from the fitted curve at half-maximal effect
In short: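 NIH/3T3-derived Gli1-Luc reporter cells, 2,000/well, plated 4 hr before compound addition, then stimulated with conditioned medium for 24 hr at 37C. Viability measured in the same wells by CellTiter-Fluor fluorescence, reagent added at 23 hr for 1 hr.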

[6] = qHTS assay to identify small molecule agonists of the sonic hedgehog signaling (Shh) pathway (AID 1259368; calls by dose curve;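 also: NIH/3T3-derived 3T3Gli1-Luc cells carrying a stable Gli1-driven firefly luciferase reporter; series mostly up to about 92 µM; nearly all actives have a fitted effect of over 15% in size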)
In short: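 A Gli1 transcriptional response element controlled firefly luciferase in 3T3Gli1-Luc cells. Compounds and a positive control were added 4 hr after plating, and cells were incubated a further 24 hr at 37 C before luminescence detection.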

[7] = molecular target: Androgen receptor (Homo sapiens) (UniProt P10275); assay: qHTS assay to identify small molecule antagonists of the androgen receptor (AR) signaling pathway using the MDA cell line in the presence of 0.5 nM R1881 (AID 1259243); also: nearly all actives have a fitted effect of over 50% in size
Chain of Androgen receptor (Homo sapiens) (P10275 whole entry, looked up): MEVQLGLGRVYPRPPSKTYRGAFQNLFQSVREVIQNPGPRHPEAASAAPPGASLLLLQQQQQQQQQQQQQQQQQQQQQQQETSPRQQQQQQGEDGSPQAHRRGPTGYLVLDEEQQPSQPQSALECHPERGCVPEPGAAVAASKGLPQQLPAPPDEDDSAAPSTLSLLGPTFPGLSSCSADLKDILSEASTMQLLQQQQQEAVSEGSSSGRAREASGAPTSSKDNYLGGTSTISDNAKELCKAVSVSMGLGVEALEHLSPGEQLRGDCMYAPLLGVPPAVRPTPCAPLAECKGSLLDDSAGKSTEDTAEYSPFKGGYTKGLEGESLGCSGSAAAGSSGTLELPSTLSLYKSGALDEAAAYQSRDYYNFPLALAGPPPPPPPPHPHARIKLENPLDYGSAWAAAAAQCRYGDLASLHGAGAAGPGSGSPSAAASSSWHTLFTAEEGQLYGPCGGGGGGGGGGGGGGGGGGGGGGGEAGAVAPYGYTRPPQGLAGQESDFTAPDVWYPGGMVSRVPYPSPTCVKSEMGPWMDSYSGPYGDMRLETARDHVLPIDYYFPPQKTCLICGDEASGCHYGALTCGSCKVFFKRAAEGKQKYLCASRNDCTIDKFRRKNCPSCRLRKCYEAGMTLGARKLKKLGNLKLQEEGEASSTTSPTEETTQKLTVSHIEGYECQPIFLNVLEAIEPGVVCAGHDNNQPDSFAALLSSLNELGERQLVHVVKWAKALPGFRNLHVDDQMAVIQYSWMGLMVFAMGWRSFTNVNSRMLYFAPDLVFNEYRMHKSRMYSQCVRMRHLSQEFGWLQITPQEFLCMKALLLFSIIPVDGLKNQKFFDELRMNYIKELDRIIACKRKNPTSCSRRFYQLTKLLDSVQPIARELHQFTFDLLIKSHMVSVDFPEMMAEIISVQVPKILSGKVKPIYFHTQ
In short: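 Reporter cells cultured without CO2 receive test chemicals, then 0.5 nM R1881 final; after 16 hr at 37C, ONE-Glo is added and light output recorded.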

[8] = molecular target: Estrogen receptor (Homo sapiens) (UniProt P03372); assay: qHTS assay to identify small molecule antagonists of the estrogen receptor alpha (ER-alpha) signaling pathway using the BG1 cell line in the presence of 0.1 nM 17-beta-estradiol (AID 1259244); also: nearly all actives have a fitted effect of over 50% in size
Chain of Estrogen receptor (Homo sapiens) (P03372 whole entry, looked up): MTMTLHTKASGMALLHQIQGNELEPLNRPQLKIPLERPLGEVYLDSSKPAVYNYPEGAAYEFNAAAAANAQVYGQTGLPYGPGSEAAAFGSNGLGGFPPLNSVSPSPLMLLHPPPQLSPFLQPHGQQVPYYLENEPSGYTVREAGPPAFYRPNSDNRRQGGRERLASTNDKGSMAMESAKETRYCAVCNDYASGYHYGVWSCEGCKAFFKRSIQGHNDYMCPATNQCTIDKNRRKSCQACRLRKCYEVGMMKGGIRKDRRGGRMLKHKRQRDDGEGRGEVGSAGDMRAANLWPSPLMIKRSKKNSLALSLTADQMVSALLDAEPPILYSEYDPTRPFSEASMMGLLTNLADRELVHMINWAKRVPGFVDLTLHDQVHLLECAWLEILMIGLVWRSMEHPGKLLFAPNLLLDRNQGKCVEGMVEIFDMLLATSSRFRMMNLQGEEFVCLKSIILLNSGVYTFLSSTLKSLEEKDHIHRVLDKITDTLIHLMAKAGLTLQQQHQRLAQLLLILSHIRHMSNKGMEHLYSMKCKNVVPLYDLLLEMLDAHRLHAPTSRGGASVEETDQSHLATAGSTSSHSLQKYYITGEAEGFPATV
In short: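 Estradiol at 0.1 nM (final) stimulates the endogenous ER-alpha of VM7Luc4E2 cells carrying an ERE-driven luciferase; compounds are co-incubated 22 h at 37C and luciferase output quantified by luminescence.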

[9] = qHTS assay to identify small molecule HDAC inhibitors - cell viability counter screen (AID 1259365); also: series mostly up to about 92 µM; nearly all actives have a fitted effect of over 50% in size
In short: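 Luminescence from CellTiter-Glo, developed 30min at room temperature, reports viability of wild-type HCT-116 cells treated 2hr with compounds at 37 C and 5% CO2 after overnight plating.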

[10] = qHTS assay to identify small molecule phospholipidosis (PLD) inducers (AID 1259344; active = well fitted curve in the direction sought with a large enough effect; an effect the other way counts as inactive or inconclusive)
In short: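 HepG2 cells, 900/well, treated with compound plus LipidTOX Red for 24 h at 37 C; amiodarone positive and DMSO negative controls. Fixed with paraformaldehyde/Hoechst, then high-content imaging scored LipidTOX pit count and integrated intensity per well and per cell.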

Measured: Potency

CC(C)c1ccc(O)cc1
inactive: [1] | [2] | [3] | [4] | [5] | [6]

O=c1[nH]c2ccccc2n1C1CCNCC1
not listed: [2] | [10]
inactive: all other assays above

CON(C)C(=O)Nc1ccc(Br)cc1
active: [3] 24.3 µM
inactive: [1] | [2] | [9] | [4] | [6]

BrCCc1ccccc1
not listed: [7] | [8] | [10]
inactive: all other assays above

CCCCCCC1CCOC1=O (configuration not stated)
not listed: [7] | [8] | [10]
inactive: all other assays above

C[C@H](N)C(=O)c1ccccc1
not listed: [2] | [6]
inactive: all other assays above

N[C@@H]1C[C@H]1c1ccccc1
not listed: [2]
inactive: all other assays above

C=CC(=O)OCCN(C)C
not listed: [7] | [8] | [10]
inactive: all other assays above

CCOC(=O)CC(SP(=S)(OC)OC)C(=O)OCC (configuration not stated)
not listed: [2] | [5] | [9]
inactive: all other assays above

N#CC(Br)(Br)C(N)=O
active: [5] 54.5 µM
not listed: [7] | [8] | [10]
inactive: all other assays above

CCCCS(=O)(=O)Cl
inactive: [1] | [2] | [3] | [4]

CC(C)(C)C(=O)C(Cl)Cl
inactive: [1] | [2] | [3] | [4] | [5] | [6]

CNC(=O)O/N=C(/CSC)C(C)(C)C
not listed: [2] | [6] | [10]
inactive: all other assays above

CC(C)[C@]12CC(=O)[C@H](C)[C@H]1C2
not listed: [7] | [8] | [10]
inactive: all other assays above

Cc1ccc2cc(C)ccc2c1
inactive: [1] | [2] | [3] | [9] | [4] | [6]

O=C(O)CBr
inactive: [1] | [2] | [3] | [9] | [4] | [6]

O=c1[nH]c2ccccc2o1
not listed: [7] | [8] | [10]
inactive: all other assays above

O=C(O)C(F)(F)C(F)(F)C(F)(F)C(F)(F)C(F)(F)C(F)(F)F
not listed: [7] | [8] | [10]
inactive: all other assays above

Cl/C=C/CCl
inactive: [1] | [2] | [3] | [4] | [5]

[P]#[In]
inactive: [1] | [2] | [3] | [9] | [4] | [5]

ClCCCCCCCl
not listed: [7] | [8] | [10]
inactive: all other assays above

CCOC(=O)COc1ccc(Cl)cc1Cl
inactive: [1] | [2] | [3] | [4] | [5]

ClCCCCl
not listed: [7] | [8] | [10]
inactive: all other assays above
